In PubChem BioAssay (EPA / NIEHS):
Records with an inconclusive call do not appear. Activity calls are given as the source filed them. Rule for the calls: active = hit-call score of the fitted dose curve at least 0.9, where 1 is the maximum; inconclusive = response in the unintended direction; inactive = score below 0.9.

Assay: Tanguay_ZF_120hpf_YSE_legacy: (Legacy) Oregon State University Tanguay Lab 120 Hour Post-fertilization zebrafish Assay for Yolk Sac Edema (AID 2283634);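 for AC50: actives raise the incidence of yolk sac edema above the DMSO baseline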
Summary of the method: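 Presence or absence of yolk sac edema was recorded at 120 hpf in surviving larvae. These were wild-type Tropical 5D embryos, chorion removed at 4 hpf, held in static exposure at 28C from 6 hpf with 0.64% DMSO vehicle.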

Row | SMILES | outcome | AC50
1 | Cc1nccn1-c1ccc(Sc2cccc(C3(C(N)=O)CCOCC3)c2)cc1 | inactive | 
2 | COc1cc(C(C)C)c2c(c1)S(=O)(=O)N(COc1cc(=O)n3cccc(OCCN4CCCCC4)c3n1)C2=O | inactive | 
3 | CC[C@H](C)C(=O)O[C@H]1C[C@H](O)C=C2C=C[C@H](C)[C@H](CC[C@@H](O)C[C@@H](O)CC(=O)O)[C@H]21 | inactive | 
4 | CCCC(CCC)C(=O)O | inactive | 
5 | Nc1ccn([C@@H]2O[C@H](CO)[C@@H](O)[C@@H]2O)c(=O)n1 | inactive | 
6 | CCCCCCCC1CCC(=O)O1 (stereo not given) |  | 25.9 µM (active)
7 | Cc1ncc([C@@H](CCCCCCc2ccc3c(n2)NCCC3)CC(=O)O)cn1 | inactive | 
8 | O=C(NO)C1(NS(=O)(=O)c2ccc(Oc3ccc(F)cc3)cc2)CCOCC1 | inactive | 
9 | CCOc1ccc2[nH]cc(C(=O)NCc3ccccc3)c(=O)c2n1 | inactive | 
10 | O=C(O)c1cccc(C(=O)O)c1 | inactive | 

Assay: Tanguay_ZF_120hpf_AXIS_legacy: (Legacy) Oregon State University Tanguay Lab 120 Hour Post-fertilization zebrafish Assay for Body Axis Malformation (AID 2283635);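 for AC50: potency for an increased fraction of larvae scored with body axis malformation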
Summary of the method: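 Binary scoring of axis defects at 120 hpf under brightfield, fitted positive versus DMSO. Tropical 5D embryos, chorion removed by pronase at 4 hpf, were singly exposed in sealed, dark plates at 28C from 6 hpf; DMSO 0.64% final.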

Row | SMILES | outcome | AC50
11 | NC(N)=O | inactive | 
12 | Cc1ccc(S(=O)(=O)NC(=O)NN2CCCCCC2)cc1 | inactive | 
13 | O=c1[nH]cnc2c1ncn2[C@H]1CC[C@@H](CO)O1 | inactive | 
14 | C[C@@H](Oc1ccc(CNC(=O)c2cccnc2Oc2ccc3c(c2)OCO3)c(F)c1)C(=O)O | inactive | 
15 | OCc1ccccc1 | inactive | 
16 | CCCCCCOC(=O)CC(CC(=O)OCCCCCC)(OC(=O)CCC)C(=O)OCCCCCC | inactive | 
17 | COc1cc(C(C)C)c2c(c1)S(=O)(=O)N(COc1cc(=O)n3cccc(OCCN4CCCCC4)c3n1)C2=O |  | 32.4 µM (active)
18 | Cc1nc(-c2ccccn2)ncc1C(=O)Nn1cc(C)c2cc(F)ccc21 | inactive | 
19 | CCN(CC)C(=S)SSC(=S)N(CC)CC |  | 0.36 µM (active)
20 | COS(C)(=O)=O | inactive | 
21 | CCCOc1ccc(S(=O)(=O)N2CCN(CC)CC2)cc1-c1nc2c(CC)n(Cc3ccccn3)nc2c(=O)[nH]1 | inactive | 
22 | CC[C@H](C)C(=O)O[C@H]1C[C@H](O)C=C2C=C[C@H](C)[C@H](CC[C@@H](O)C[C@@H](O)CC(=O)O)[C@H]21 | inactive | 
23 | O=S(=O)(O)c1ccc(N=Nc2c(O)ccc3cc(S(=O)(=O)O)ccc23)cc1 | inactive | 
24 | CCCCCOC(C)=O | inactive | 
25 | O=C(O)[C@H](O)[C@@H](O)C(=O)O | inactive | 
26 | OC[C@H]1O[C@@H]2O[C@H]3[C@H](O)[C@@H](O)[C@@H](O[C@H]4[C@H](O)[C@@H](O)[C@@H](O[C@H]5[C@H](O)[C@@H](O)[C@@H](O[C@H]6[C@H](O)[C@@H](O)[C@@H](O[C@H]7[C@H](O)[C@@H](O)[C@@H](O[C@H]1[C@H](O)[C@H]2O)O[C@@H]7CO)O[C@@H]6CO)O[C@@H]5CO)O[C@@H]4CO)O[C@@H]3CO | inactive | 

Row | SMILES | outcome | AC50
27 | COc1cc2c(c(OC)c1OC)-c1ccc(OC)c(=O)cc1[C@@H](NC(C)=O)CC2 | inactive | 
28 | CCCC(CCC)C(=O)O | inactive | 
29 | CNC(C)=O | inactive | 
30 | Nc1ccn([C@@H]2O[C@H](CO)[C@@H](O)[C@@H]2O)c(=O)n1 | inactive | 
31 | CC(C)C(=O)Nc1ccc([N+](=O)[O-])c(C(F)(F)F)c1 | inactive | 
32 | CC(C)CC(C)O (stereo not given) | inactive | 
33 | CCCCCCCC1CCC(=O)O1 (stereo not given) | inactive | 
34 | Cc1ncc([C@@H](CCCCCCc2ccc3c(n2)NCCC3)CC(=O)O)cn1 | inactive | 
35 | OC[C@H]1O[C@@](CO)(O[C@H]2O[C@H](CO)[C@@H](O)[C@H](O)[C@H]2O)[C@@H](O)[C@@H]1O | inactive | 
36 | O=C(NO)C1(NS(=O)(=O)c2ccc(Oc3ccc(F)cc3)cc2)CCOCC1 | inactive | 
37 | OCC(CO)(CO)CO | inactive | 
38 | CCOc1ccc2[nH]cc(C(=O)NCc3ccccc3)c(=O)c2n1 | inactive | 
39 | OCCNCCO | inactive | 
40 | C=CCc1cc(S(=O)(=O)c2ccc(O)c(CC=C)c2)ccc1O | inactive | 
41 | O=C(O)c1cccc(C(=O)O)c1 | inactive | 

Assay: Tanguay_ZF_120hpf_EYE_legacy: (Legacy) Oregon State University Tanguay Lab 120 Hour Post-fertilization zebrafish Assay for Eye Malformation (AID 2283636);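 note: binary presence or absence of eye malformation scored by brightfield in 120 hpf larvae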
Summary of the method: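 Dechorionated wild-type Tropical 5D zebrafish embryos were exposed statically from 6 hpf, one per well, to 120 hpf at 28C in sealed, foil-covered plates with 0.64% DMSO. Eye malformation was scored present/absent by brightfield microscopy against DMSO controls.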

Row | SMILES | outcome | AC50
42 | Cc1ccc(S(=O)(=O)NC(=O)NN2CCCCCC2)cc1 | inactive | 
43 | O=c1[nH]cnc2c1ncn2[C@H]1CC[C@@H](CO)O1 | inactive | 
44 | Cc1nccn1-c1ccc(Sc2cccc(C3(C(N)=O)CCOCC3)c2)cc1 | inactive | 
45 | C[C@@H](Oc1ccc(CNC(=O)c2cccnc2Oc2ccc3c(c2)OCO3)c(F)c1)C(=O)O | inactive | 
46 | OCc1ccccc1 | inactive | 
47 | Cn1cc[nH]c1=S | inactive | 
48 | NC(=O)N(O)[C@@H]1COc2cc(OCc3ccccc3)ccc21 | inactive | 
49 | CCCCCCOC(=O)CC(CC(=O)OCCCCCC)(OC(=O)CCC)C(=O)OCCCCCC | inactive | 
50 | COc1cc(C(C)C)c2c(c1)S(=O)(=O)N(COc1cc(=O)n3cccc(OCCN4CCCCC4)c3n1)C2=O | inactive | 
51 | Cc1nc(-c2ccccn2)ncc1C(=O)Nn1cc(C)c2cc(F)ccc21 | inactive | 
52 | CCN(CC)C(=S)SSC(=S)N(CC)CC |  | 1.4 µM (active)
53 | COCc1nnc(-c2ccc[n+]([O-])c2)n1-c1c(Cl)c(Cl)cc2[nH]c(=O)c(=O)[nH]c12 | inactive | 
54 | COS(C)(=O)=O | inactive | 
55 | CCCOc1ccc(S(=O)(=O)N2CCN(CC)CC2)cc1-c1nc2c(CC)n(Cc3ccccn3)nc2c(=O)[nH]1 | inactive | 
56 | c1ccc2c(c1)-c1cccc3c1c-2cc1ccccc13 | inactive | 
57 | CC[C@H](C)C(=O)O[C@H]1C[C@H](O)C=C2C=C[C@H](C)[C@H](CC[C@@H](O)C[C@@H](O)CC(=O)O)[C@H]21 | inactive | 
58 | O=S(=O)(O)c1ccc(N=Nc2c(O)ccc3cc(S(=O)(=O)O)ccc23)cc1 | inactive | 

Row | SMILES | outcome | AC50
59 | CCCCCOC(C)=O | inactive | 
60 | OC[C@H]1O[C@@H]2O[C@H]3[C@H](O)[C@@H](O)[C@@H](O[C@H]4[C@H](O)[C@@H](O)[C@@H](O[C@H]5[C@H](O)[C@@H](O)[C@@H](O[C@H]6[C@H](O)[C@@H](O)[C@@H](O[C@H]7[C@H](O)[C@@H](O)[C@@H](O[C@H]1[C@H](O)[C@H]2O)O[C@@H]7CO)O[C@@H]6CO)O[C@@H]5CO)O[C@@H]4CO)O[C@@H]3CO | inactive | 
61 | COc1cc2c(c(OC)c1OC)-c1ccc(OC)c(=O)cc1[C@@H](NC(C)=O)CC2 | inactive | 
62 | CCCC(CCC)C(=O)O | inactive | 
63 | Nc1ccn([C@@H]2O[C@H](CO)[C@@H](O)[C@@H]2O)c(=O)n1 | inactive | 
64 | CC(C)C(=O)Nc1ccc([N+](=O)[O-])c(C(F)(F)F)c1 | inactive | 
65 | CC(C)CC(C)O (stereo not given) | inactive | 
66 | CCCCCCCC1CCC(=O)O1 (stereo not given) | inactive | 
67 | Cc1ncc([C@@H](CCCCCCc2ccc3c(n2)NCCC3)CC(=O)O)cn1 | inactive | 
68 | OC[C@H]1O[C@@](CO)(O[C@H]2O[C@H](CO)[C@@H](O)[C@H](O)[C@H]2O)[C@@H](O)[C@@H]1O | inactive | 
69 | O=C(NO)C1(NS(=O)(=O)c2ccc(Oc3ccc(F)cc3)cc2)CCOCC1 | inactive | 
70 | OCC(CO)(CO)CO | inactive | 
71 | CC(C)CCCCCCOC(=O)C1CCCCC1C(=O)OCCCCCCC(C)C (stereo not given) | inactive | 
72 | CCOc1ccc2[nH]cc(C(=O)NCc3ccccc3)c(=O)c2n1 | inactive | 
73 | OCCNCCO | inactive | 
74 | C=CCc1cc(S(=O)(=O)c2ccc(O)c(CC=C)c2)ccc1O | inactive | 
75 | O=C(O)c1cccc(C(=O)O)c1 | inactive | 
